Giardia FBPA inh-1: blocks Giardia fructose-bisphosphate aldolase activity. A8B2U2. purified Giardia FBPA. Potency, µM (titrated, usually from 59.6 µM), without a hit: at the highest dose activity, negative = inhibition, most hits filed as inhibitors. hit rate 0.71% among 290,000; also: nearly all actives have a fitted effect of over 55% in size
Target sequence (A8B2U2 whole entry, looked up): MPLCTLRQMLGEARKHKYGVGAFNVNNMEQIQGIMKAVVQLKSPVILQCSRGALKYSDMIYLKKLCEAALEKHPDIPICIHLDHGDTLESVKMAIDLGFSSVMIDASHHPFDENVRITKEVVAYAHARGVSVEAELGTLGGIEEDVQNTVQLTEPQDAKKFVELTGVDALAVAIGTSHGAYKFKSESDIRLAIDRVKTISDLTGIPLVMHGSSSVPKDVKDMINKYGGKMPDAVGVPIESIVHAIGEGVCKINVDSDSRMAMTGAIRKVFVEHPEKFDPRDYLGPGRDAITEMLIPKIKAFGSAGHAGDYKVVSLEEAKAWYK
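Giardia FBPA (40 nM reagent) was preincubated 10 min at RT with compound (up to 57.5 uM final), then substrate plus GAPDH/TPI/NAD/arsenate coupling system with diaphorase/resazurin was added; resorufin fluorescence (525/598 nm) was read after 20 min.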
RE007 growth inh: less growth of the S. pombe RE007 Vpr strain. Potency, µM (series often up to 92.2 µM), without a hit: top-dose activity change, negative = less growth, most hits filed as inhibitors. S. pombe RE007 Vpr strain, BacTiter-Glo ATP luminescence, 24 h. AID 651644. hit rate 0.21% among 360,000; active = well fitted falling curve with a large enough effect; inconclusive = small, poorly fitted or top-dose-only effect; inactive = no such curve, though single readings can be large or run the other way; also: nearly all actives have a fitted effect of over 50% in size
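Fission yeast strain RE007, carrying one chromosomally integrated HIV-1 vpr copy, was seeded at OD 0.01 in PMG+AL medium with 23 nL pinned compound. After 24 h at 30 °C and 99% humidity, viability was read by BacTiter-Glo luminescence.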
Tb PYK inh: inhibitors of Trypanosoma brucei pyruvate kinase; TbPYK enzyme, Kinase-Glo Plus ATP luminescence, 45 min; Potency, µM (top dose mostly 76.8 µM), inactives show top-dose activity, negative = inhibition, most hits filed as inhibitors; hit rate 0.12% among 410,000; AID 624173; also: nearly all actives have a fitted effect of over 50% in size
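In this concentration-response screen, enzyme-free wells defined baseline while DMSO plates tracked drift. Each reaction combined TbPYK, substrate, compound and 130 uM ADP for 45 min at room temperature. Kinase-Glo Plus luminescence gave the signal.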
LmPK inhibitor: inhibitors of Leishmania mexicana pyruvate kinase; Q27686; AID 1721; Potency, µM (doses to about 57.5 µM), for the others: top-dose activity change, negative = inhibition, most hits filed as inhibitors; hit rate 0.37% among 290,000; purified LmPK, Kinase-Glo ATP luminescence, 1 h
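Screened at intermediate enzyme activity to detect both inhibitors and activators: LmPK at 0.1 nM, with a 0.5 nM enzyme column as activation reference. PEP 0.5 mM, ADP 0.1 mM; ATP detected by luminescence after 1 h.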
AmpC inh no detg: AmpC beta-lactamase inhibition without detergent. AmpC nitrocefin hydrolysis, absorbance 480 nm, 0.0001% Triton. Potency, µM (series often up to 57.1 µM), without a hit: top-dose activity change, negative = inhibition, actives largely listed as inhibitors. AID 485341. P00811. hit rate 0.52% among 330,000;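 also: plate controls were no compound for no effect and no enzyme for full effect; nearly all actives have a fitted effect of over 20% in size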
Target sequence (P00811 whole entry, looked up): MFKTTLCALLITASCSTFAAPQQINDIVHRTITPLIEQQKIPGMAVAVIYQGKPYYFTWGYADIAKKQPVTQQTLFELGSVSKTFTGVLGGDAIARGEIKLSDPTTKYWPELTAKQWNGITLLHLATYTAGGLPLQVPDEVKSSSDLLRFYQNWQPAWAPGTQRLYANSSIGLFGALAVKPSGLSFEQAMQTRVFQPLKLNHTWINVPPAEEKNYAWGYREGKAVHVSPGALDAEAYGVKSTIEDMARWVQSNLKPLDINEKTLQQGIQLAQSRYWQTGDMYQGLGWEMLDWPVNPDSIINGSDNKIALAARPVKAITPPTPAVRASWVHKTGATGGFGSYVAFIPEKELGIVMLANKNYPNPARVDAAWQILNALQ
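20 mM phosphate pH 7.0 + 0.01% (detergent screen) or 0.0001% Triton X-100; 5.3 nM AmpC reagent; cpd preinc 15 min RT; nitrocefin (800 uM stock) to start; A480 q20 s × 4 min; Activity was normalised to no-enzyme and no-compound control wells.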
AmpC detergent: blocks E. coli AmpC beta-lactamase in detergent assay; P00811; AmpC hydrolysis of nitrocefin, absorbance 480 nm, 0.01% Triton; Potency, µM (titrated, usually from 114 µM), for the others: at the highest dose activity change, negative = inhibition, most hits filed as inhibitors; hit rate 0.041% among 370,000; AID 485294;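 also: 0% = no-compound wells and -100% = no-enzyme wells; nearly all actives have a fitted effect of over 25% in size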
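AmpC (5.3 nM in the dispensed reagent) in 20 mM phosphate pH 7.0 with 0.01% (detergent screen) or 0.0001% Triton X-100 was preincubated with compounds for 15 min at room temperature. Nitrocefin was then added from an 800 uM solution, and hydrolysis was followed at 480 nm.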
Giardia growth: inhibitors of Giardia lamblia growth; shares compounds with Giardia FBPA inh-1; Giardia lamblia trophozoite growth inhibition; Potency, µM (highest dose often 57.5 µM), for inactives: at the top dose activity change, negative = inhibition, actives largely listed as inhibitors; hit rate 5% among 1,500;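 also: trophozoites exposed to compound for 48 h at 37 °C; nearly all actives have a fitted effect of over 70% in size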
Mammalian tox: counter-screen for Giardia aldolase inhibitors: mammalian cell toxicity. hit rate 4% among 1,500. mammalian cell viability counter-screen, qHTS. Potency, µM (series often up to 57.5 µM), for inactives: top-dose viability change, negative = toxicity, actives largely listed as inhibitors. shares compounds with Giardia FBPA inh-1;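 also: Chinese hamster ovary cells used as mammalian cytotoxicity surrogate; viability measured as cellular ATP by luminescence; compound exposure lasted 48 h before reading; nearly all actives have a fitted effect of over 60% in size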
Giardia FBPA inh-2: confirmation of Giardia fructose-bisphosphate aldolase inhibitors | shares compounds with Giardia FBPA inh-1 | purified Giardia aldolase enzyme activity, qHTS | Potency, µM (top dose mostly 57.5 µM), inactives show top-dose activity change, negative = inhibition, usual class: inhibitors | hit rate 5% among 1,500 | AID 2787; also: nearly all actives have a fitted effect of over 45% in size
Rabbit FBPA inh: rabbit FBP aldolase inhibition by Giardia aldolase hits. shares compounds with Giardia FBPA inh-1. Rabbit muscle FBPA enzyme inhibition, selectivity counter-screen. Potency, µM (doses to about 57.5 µM), for the others: top-dose activity, negative = inhibition, most hits filed as inhibitors. hit rate 4% among 1,500. AID 2794; also: nearly all actives have a fitted effect of over 60% in size
GAPDH counter: counter-screen for Giardia aldolase inhibitors: GAPDH coupling enzyme. shares compounds with Giardia FBPA inh-1. GAPDH coupling enzyme counterscreen, biochemical, qHTS. Potency, µM (titrated, usually from 57.5 µM), for inactives: at the top dose activity change, negative = inhibition, actives largely listed as inhibitors. hit rate 6% among 1,500. AID 2795; also: nearly all actives have a fitted effect of over 55% in size
* = called active by the depositor; u = inconclusive; x = not tested or not shown; [ ] = remark or other dose. Rows were chosen to be rich in hits. Some 1.4% of all compounds tested hit in one or more screens of this group. Unless noted, calls follow the shape of the dose curve; as a rule, active = well fitted curve in the direction sought with a large enough effect; inconclusive = small, poorly fitted or top-dose-only effect, or another doubt; inactive = no such curve, though single readings can be large; an effect the other way counts as inactive or inconclusive. Unless noted, % is scaled to controls: 0 for no effect and ±100 for the full control effect; potency is read from the fitted curve at half-maximal effect.

SMILES	Giardia FBPA inh-1	RE007 growth inh	Tb PYK inh	LmPK inhibitor	AmpC inh no detg	AmpC detergent	Giardia growth	Mammalian tox	Giardia FBPA inh-2	Rabbit FBPA inh	GAPDH counter
Nc1ccc(N2CCCCC2)c(S(=O)(=O)Nc2ccccc2Cl)c1	16µM*	-4%	-18%	2%	-35%	2%	29%	-9%	-7%	5%	-11%
CCCS(=O)(=O)N1CC(=O)N(c2ccccc2F)C(C)(C(=O)NC2CCCCCC2)C1 (stereo not drawn)	x	x	4%[15.4 µM]	x	x	20%	x	x	x	x	x
COc1ccc(NC(=O)Nc2nnc(CC(=O)Nc3ccccc3)s2)cc1	3%	13%	6%	4%	-37%	1%	x	x	x	x	x
Cn1c(=O)c2c(-c3ccccc3)n3c(c2n(C)c1=O)C(c1ccc([N+](=O)[O-])cc1)Nc1ccccc1-3 (stereo not drawn)	x	x	-12%	x	x	0%	x	x	x	x	x
CCOC(=O)Cc1csc(NC(=S)NC(=O)c2cccc([N+](=O)[O-])c2)n1	4.5µM*	4%	-3%	1%	-25%	-4%	u	4%	12%	4%	11%
CCOC1C(=O)NC(=O)N1Cc1ccccc1 (stereo not drawn)	28µM*	14%	5%	-1%	-10%	-11%	11%	-7%	13%	10%	5%
Cc1ccc(NC(=O)CN(C)C2CCCCC2)cc1Cl	20µM*	8%	-4%	-6%	31%	-5%	18%	2%	8%	2%	1%
Cc1ccccc1NC(=O)CN1CCN(C)CC1	25µM*	6%	0%	-2%	-22%	0%	11%	-1%	1%	9%	12%
Cc1cc(Cl)ccc1NC(=O)c1cc2ccccn2n1	x	x	0%	x	x	3%	x	x	x	x	x
COc1cc(Cl)ccc1NC(=S)N(CCN1CCOCC1)C1CCN(C(C)=O)CC1	18µM*	-3%	-6%	3%	58%	6%	-7%[10.4 µM]	4%	6%	1%	5%
O=C(COC(=O)CCC(=O)c1ccc(F)cc1)Nc1ccccc1	0%	-5%	9%	6%	-20%	-4%	x	x	x	x	x
O=C1CC(c2ccc(O)c(O)c2)Oc2cc(O)cc(O)c21 (stereo not drawn)	-19%	4%	-22%	8%	-36%	1%	x	x	x	x	x
CN(CCc1ccccn1)S(=O)(=O)c1ccccc1F	18%	8%	6%	-5%	-8%	u	x	x	x	x	x
O=C(CSc1nc2ccccc2n1Cc1cccc(C(F)(F)F)c1)NCc1ccccc1	x	x	1%	x	x	16%	x	x	x	x	x
O=C(C1CCC1)N1CCc2cc(S(=O)(=O)N3CCN(c4ccccc4)CC3)ccc21	x	x	-3%	x	x	1%	x	x	x	x	x
CC(=O)c1ccc(NC(=O)CCCc2nc(-c3cccc(C)c3)no2)cc1	x	x	1%	x	x	23%	x	x	x	x	x
O=C(CCS(=O)(=O)c1nc(-c2ccc3c(c2)OCO3)cc(C(F)(F)F)n1)Nc1ccccc1C(F)(F)F	x	x	1%	x	x	7%	x	x	x	x	x
CC(=O)Nc1ccc(NC(=O)C/C(C)=N/NC(N)=S)cc1	16µM*	-7%	-4%	3%	-25%	-10%	-14%	9%	-2%	7%	4%
O=C(Nc1nnc(C2=COCCO2)o1)c1cccc(F)c1	x	-10%	0%	1%	-15%	5%	x	x	x	x	x
CCOC(=O)c1ccc(N=Nc2c(C)[nH]n(-c3ccccc3)c2=O)cc1	10µM*	-7%	0%	0%	-16%	u	u	9%	1%	1%	9%
COc1ccc(/C=N/n2c(-c3n[nH]c4c3CCC4)n[nH]c2=S)cc1	-6%	0%	u	-19%	-38%	-9%	x	x	x	x	x
CN1CC[C@]2(C)c3cc(O)ccc3N(C)[C@@H]12	1µM*	x	x	x	x	x	-2%[19.1 µM]	-23%[28.7 µM]	2.2µM*	3.2µM*	3.2µM*
CCOC(=O)C1=C(CN2CCN(c3ccc(Cl)cc3)CC2)NC(=O)NC1c1ccc(OC)cc1 (stereo not drawn)	x	x	2%	x	x	-3%	x	x	x	x	x
O=C(N/N=C/c1c[nH]c2ccccc12)c1ccccc1Cl	6%	-9%	-3%	5%	-25%	-1%	x	x	x	x	x
COc1ccc(S(=O)(=O)n2nc(C)c(S(=O)(=O)N3CCC(C)CC3)c2C)cc1OC	x	x	3%	x	x	-6%	x	x	x	x	x
SMILES	Giardia FBPA inh-1	RE007 growth inh	Tb PYK inh	LmPK inhibitor	AmpC inh no detg	AmpC detergent	Giardia growth	Mammalian tox	Giardia FBPA inh-2	Rabbit FBPA inh	GAPDH counter
COCC(=O)Nc1cc(Sc2ccccc2)ccc1N=C(NC(=O)OC)NC(=O)OC	x	x	-7%	x	x	x	x	x	x	x	x
Cc1ccc(/C=C/c2onc(C)c2S(=O)(=O)N2CCC(C(=O)NCc3ccc(N(C)C)cc3)CC2)cc1	x	x	0%	x	x	15%	x	x	x	x	x
CCN1C(=O)CC(N2CCC(Nc3ccc(OC)cc3)CC2)C1=O (stereo not drawn)	-19%	-26%	-10%	-12%	-16%	0%	x	x	x	x	x
N#C/C(=C(/O)CCl)c1nc2c(s1)CCc1ccccc1-2	14µM*	3%	-6%	3%	-38%	-4%	u	-11%	u	u	-22%
OCCN(CCO)c1ccc2ccccc2c1	16µM*	8%	1%	0%	-20%	u	-17%[10.4 µM]	-18%	4µM*	u	-26%
COc1cccc(N=Nc2c(C)[nH]n(-c3ccccc3)c2=O)c1	3.5µM*	-7%	0%	3%	-27%	u	-16%[38.3 µM]	-3%	-11%	5%	-5%
CCCn1nnc(NC(=S)NC(=O)CC)n1	5.6µM*	5%	3%	3%	-14%	0%	u	-5%	-1%	1%	4%
O=[N+]([O-])c1ccc(S(=O)(=O)N2CCN(Cc3ccco3)CC2)cc1	x	-8%	40%	1%	0%	-5%	x	x	-5%	-8%	5%
